Compound activity as filed in PubChem.
Shown are actives, neighbours in structure and some others; about 1.2% of the full set was active somewhere.
PrPC TRFRET: cell surface PrPC inhibition, primary TR-FRET screen | P04156 | TR-FRET read-out | inhibition, % at 13.8 µM | hit rate 0.43% among 370,000 | AID 720596; in the data active means inhibition above about 24%
Rv3671c protease: Rv3671c (M. tuberculosis) protease inhibition | hit rate 0.048% among 320,000 | inhibition, % at 5.96 µM | AID 2606; in the data active means inhibition above about 38%;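 further: extracellular domain of Rv3671c used as enzyme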
SSB-PriA inh: inhibitors of Klebsiella pneumoniae PriA binding to SSB C-terminal tail | AlphaScreen SSBct-PriA binding, biotinylated peptide | inhibition, % at 33 µM | hit rate 0.6% among 430,000; in the data active means inhibition mostly above about 37%, no sharp cut-off; inactive means mostly below about 20%
FadD28 binding: blocks FadD28 binding to the bisubstrate probe. inhibition, % at 12.5 µM. fluorescence polarization. hit rate 0.22% among 360,000; in the data active means inhibition above about 8.5%, passing the limit was not always enough
UGM FP inh: inhibitors of M. tuberculosis UDP-galactopyranose mutase | P9WIQ1 | hit rate 0.06% among 320,000 | inhibition, % at 10 µM | AID 504406 | purified UGM, fluorescence polarization probe displacement; in the data active means inhibition above about 10%, passing the limit was not always enough
PrP UTR inh: inhibition of PrP 5' UTR reporter expression. cell-based PrP 5' UTR mRNA reporter, plate reader. inhibition, % (concentration not given with the values). hit rate 0.35% among 340,000. AID 488862; in the data active means inhibition above about 52%
PrP UTR cherry: prion 5' UTR mRNA inhibition, cherry-pick retest; cell-based prion protein 5' UTR reporter, plate reader; shares compounds with PrP UTR inh; hit rate 48% among 1,100; inhibition, % at 2.5 µM; in the data active means inhibition above about 54%
PrPC confirm: cell surface PrPC inhibition, TR-FRET confirmation; cell surface PrPC level; inhibition, % at 13.8 µM; AID 743200; hit rate 65% among 1,500; shares compounds with PrPC TRFRET; in the data active means inhibition above about 25%
LD9 tox: kills or reduces viability of LD9 cells in PrPc counter-screen; shares compounds with PrPC TRFRET; LD9 cells cytotoxicity, luminescence viability; inhibition, % at 13.8 µM; hit rate 29% among 1,500; AID 743201; in the data active means inhibition above about 9.5%
Of the large screens only hits and unclear results are named; the others gave an inactive call (follow-up assays come after a bar, where shown).

Nc1ccc2c(c1)CC(=O)N2	none (no result: PrPC TRFRET, Rv3671c protease, FadD28 binding, UGM FP inh, PrP UTR inh)
Cc1sc(NC(=O)CN2C(=O)CCC2=O)c(C#N)c1C	none (no result: PrPC TRFRET, Rv3671c protease, FadD28 binding, UGM FP inh, PrP UTR inh)
O=C(Nc1cnc(Oc2ccccc2)nc1)c1c(F)cccc1Cl	none (no result: PrPC TRFRET, Rv3671c protease, FadD28 binding, UGM FP inh, PrP UTR inh)
COC(=O)C12OCC34C(CC5C(C)=C(O)C(=O)CC5(C)C3C(O)C1O)OC(=O)C(OC(=O)/C=C(\C)C(C)C)C24 (centres undefined)	PrPC TRFRET 100, PrP UTR inh 93 (no result: Rv3671c protease, UGM FP inh) | PrP UTR cherry 92 | PrPC confirm 100 | LD9 tox 47
COc1ccc([C@@]23Oc4cc(OC)cc(OC)c4[C@]2(O)[C@H](O)[C@H](C(=O)N(C)C)[C@H]3c2ccccc2)cc1	PrPC TRFRET 98, PrP UTR inh 79 (no result: Rv3671c protease, UGM FP inh) | PrP UTR cherry 85 | PrPC confirm 99 | LD9 tox 29
CCN(CC)c1ccc(C(=C2C=CC(=[N+](CC)CC)C=C2)c2ccccc2)cc1	PrPC TRFRET 85, PrP UTR inh 56 (no result: Rv3671c protease, UGM FP inh) | PrP UTR cherry 88 | PrPC confirm 90 | LD9 tox 99
CC(=O)OC1(C)CC(C)C(=O)C(C(O)CC2CC(=O)NC(=O)C2)C1 (centres undefined)	PrPC TRFRET 91, PrP UTR inh 63 (no result: Rv3671c protease, UGM FP inh) | PrP UTR cherry 96 | PrPC confirm 101 | LD9 tox 55
O=C(CSc1ccncc1)Nc1cc(-n2ccc3ccccc32)ncn1	none (no result: PrPC TRFRET, Rv3671c protease, FadD28 binding, UGM FP inh, PrP UTR inh)
O=C(NCc1ccc(OC(F)(F)F)cc1)c1cn[nH]n1	none (no result: PrPC TRFRET, Rv3671c protease, FadD28 binding, UGM FP inh, PrP UTR inh)
COc1ccccc1C(=O)O/N=C(\N)c1ccccn1	none
C=C1C(=O)O[C@@H]2C[C@@H](C)[C@@H]3C=CC(=O)[C@@]3(C)[C@@H](O)[C@H]12	PrPC TRFRET 95, PrP UTR inh 56 | PrP UTR cherry 82 | PrPC confirm 100 | LD9 tox 58
CC(=O)OC1C(=O)OCC23CCC4(C)OC4C2OC2CC(OC(=O)C=CC=CC(=O)OCCC1C)C3(C)C21CO1 (centres undefined)	PrPC TRFRET 92, PrP UTR inh 94 (no result: Rv3671c protease, SSB-PriA inh, UGM FP inh) | PrP UTR cherry 95 | PrPC confirm 98 | LD9 tox 63
CC1=CC2OC3CC4OC(=O)C=CC=CC(C(C)O)OCC(O)C(C)CC(=O)OCC2(CC1O)C4(C)C31CO1 (centres undefined)	PrPC TRFRET 88, PrP UTR inh 95 (no result: Rv3671c protease, UGM FP inh) | PrP UTR cherry 95 | PrPC confirm 99 | LD9 tox 60
COc1ccc(CC2NCC(O)C2OC(C)=O)cc1 (centres undefined)	PrPC TRFRET 94, PrP UTR inh 77 (no result: Rv3671c protease, UGM FP inh) | PrP UTR cherry 95 | PrPC confirm 99 | LD9 tox 51
CCC(C)C1NC(=O)C(NC(=O)C(CC(C)C)N(C)C(=O)C2CCCN2C(=O)C(C)O)C(C)OC(=O)C(Cc2ccc(OC)cc2)N(C)C(=O)C2CCCN2C(=O)C(CC(C)C)NC(=O)[C@H](C)C(=O)[C@H](C(C)C)OC(=O)CC1O (some centres undefined)	PrPC TRFRET 97, PrP UTR inh 94 (no result: Rv3671c protease, UGM FP inh) | PrP UTR cherry 96 | PrPC confirm 98 | LD9 tox 64
Cc1ccccc1-c1nc(NC(=O)CSc2nc3sc4c(c3c(=O)n2-c2ccccc2)CCC4)ns1	none (no result: PrPC TRFRET, Rv3671c protease, FadD28 binding, UGM FP inh, PrP UTR inh)
C[C@H]1CCC/C=C/[C@@H]2C[C@H](O)C[C@H]2[C@H](O)/C=C/C(=O)O1	PrPC TRFRET 95, PrP UTR inh 79 (no result: SSB-PriA inh) | PrP UTR cherry 87 | PrPC confirm 95 | LD9 tox inactive
Cc1nc2sc(C(=O)Nc3ccc(Br)cc3)c(N)c2c(C)c1C	none (no result: PrPC TRFRET, Rv3671c protease, FadD28 binding, UGM FP inh, PrP UTR inh)
COC(=O)C12OCC34C(CC5C(C)=C(O)C(=O)CC5(C)C3C(O)C1O)OC(=O)C(OC(=O)C=C(C)C)C24 (centres undefined)	PrPC TRFRET 100, PrP UTR inh 83 (no result: Rv3671c protease, UGM FP inh) | PrP UTR cherry 86 | PrPC confirm 101 | LD9 tox 35
